Experimental data reported in PubChem BioAssay (NCI).
About 83,000 compounds went through this panel and 20% of them were active in at least one assay; those are over-represented in the sample as a whole.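 Single-dose data. Exposure time 48 hours. Values below 10 considered active.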 Calls of active or inactive are those of the source.

Key:
Experiment in all cases: NCI-60 one-dose screen, 48 h (100 = growth as untreated, 0 = no growth, -100 = all killed)
Details in all cases: 10 µM unless noted
NCI-H23 lung = test system: NCI-H23 lung
NCI-H226 lung = test system: NCI-H226 lung
NCI-H322M lung = test system: NCI-H322M lung
HOP-62 NSCLC = test system: HOP-62 NSCLC
NCI-H460 lung = test system: NCI-H460 lung
HOP-92 NSCLC = test system: HOP-92 NSCLC
NCI-H522 lung = test system: NCI-H522 lung
A549/ATCC NSCLC = test system: A549/ATCC NSCLC
786-0 renal = test system: 786-0 renal
COLO 205 colon = test system: COLO 205 colon

Measured: growth

CCCCCCCCCC(=O)Oc1ccc(/C(=C(/C)Cc2cccc(OC)c2)c2ccc(OCCN(C)C)cc2)cc1
inactive: NCI-H23 lung 99.3% | NCI-H226 lung 114% | NCI-H322M lung 107% | HOP-62 NSCLC 111% | NCI-H460 lung 112% | HOP-92 NSCLC 113% | NCI-H522 lung 97% | A549/ATCC NSCLC 108% | 786-0 renal 103% | COLO 205 colon 118%

COc1cc2c(=O)n(CC3CCCCC3)c3c4cc[nH]c4ncc3c2cc1OC
inactive: NCI-H23 lung 45.3% | NCI-H226 lung 34.5% | NCI-H322M lung 59% | HOP-62 NSCLC 19.2% | NCI-H460 lung 21.1% | NCI-H522 lung 35.1% | A549/ATCC NSCLC 31.6% | 786-0 renal 46.4%
active: HOP-92 NSCLC 1.65% | COLO 205 colon 6.79%

COc1cc(-c2c3sc(=O)[nH]c3nc3c2c(=O)[nH]n3C(C)C)cc2c1OCO2
inactive: NCI-H23 lung 108% | NCI-H226 lung 96.3% | NCI-H322M lung 99.9% | HOP-62 NSCLC 107% | NCI-H460 lung 101% | HOP-92 NSCLC 114% | NCI-H522 lung 96.8% | A549/ATCC NSCLC 94.8% | 786-0 renal 106% | COLO 205 colon 119%

CCOC(=O)C12CCCC1=CC(=O)CC2 (stereo not given)
inactive: NCI-H23 lung 107% | NCI-H226 lung 107% | NCI-H322M lung 104% | HOP-62 NSCLC 101% | NCI-H460 lung 107% | HOP-92 NSCLC 107% | NCI-H522 lung 105% | A549/ATCC NSCLC 91.6% | 786-0 renal 104% | COLO 205 colon 108%

COc1ccc(C2c3ccc4ccccc4c3Oc3ncnc(N)c32)cc1 (stereo not given)
inactive: NCI-H23 lung 83% | NCI-H226 lung 63.9% | NCI-H322M lung 88% | HOP-62 NSCLC 45.1% | NCI-H460 lung 92.4% | HOP-92 NSCLC 70.4% | NCI-H522 lung 46.2% | A549/ATCC NSCLC 97.3% | 786-0 renal 97.1% | COLO 205 colon 94.5%

CCN(CC)CCCC(C)NCCCNc1cccc2cccnc12 (stereo not given)
inactive: NCI-H23 lung 92.8% | NCI-H226 lung 93.5% | NCI-H322M lung 79.1% | HOP-62 NSCLC 82.6% | NCI-H460 lung 101% | HOP-92 NSCLC 92.5% | NCI-H522 lung 103% | A549/ATCC NSCLC 106% | 786-0 renal 109% | COLO 205 colon 91.7%

CN1CCCCC1CCN1c2ccccc2Sc2ccc(Cl)cc21 (stereo not given)
inactive: NCI-H23 lung 77.4% | NCI-H226 lung 93.5% | NCI-H322M lung 59% | HOP-62 NSCLC 84.3% | NCI-H460 lung 71.2% | HOP-92 NSCLC 53.3% | NCI-H522 lung 65.5% | A549/ATCC NSCLC 67.4% | 786-0 renal 61.1% | COLO 205 colon 58.7%

CCCCCn1cnc2c(=S)nc[nH]c21
inactive: NCI-H23 lung 102% | NCI-H226 lung 110% | NCI-H322M lung 121% | HOP-62 NSCLC 110% | NCI-H460 lung 98.5% | HOP-92 NSCLC 101% | NCI-H522 lung 90% | A549/ATCC NSCLC 118% | 786-0 renal 106% | COLO 205 colon 105%

COc1ccc(CN2C(=O)/C(=C\c3cc(OC)c(OC)c(OC)c3)c3cc(OC)ccc32)cc1
active: NCI-H23 lung -44% | NCI-H226 lung -21.1% | NCI-H322M lung 8.29% | NCI-H460 lung -42.2% | NCI-H522 lung -70.1% | A549/ATCC NSCLC 3.05% | 786-0 renal 9.78% | COLO 205 colon -46.3%
inactive: HOP-62 NSCLC 17.1% | HOP-92 NSCLC 37.6%

CC(C)(C)c1nn(-c2ccccc2)c2c1CC1(CN2Cc2ccc3c(c2)OCO3)C(=O)c2ccccc2C1=O
inactive: NCI-H23 lung 106% | NCI-H226 lung 110% | NCI-H322M lung 107% | HOP-62 NSCLC 97.3% | NCI-H460 lung 112% | HOP-92 NSCLC 97.2% | NCI-H522 lung 141% | A549/ATCC NSCLC 79.4% | 786-0 renal 98.4% | COLO 205 colon 108%

O=C(NC(Cc1ccccc1)C(=O)CCl)OCc1ccccc1 (stereo not given)
inactive: NCI-H23 lung 69.4% | NCI-H226 lung 54.4% | NCI-H322M lung 111% | HOP-62 NSCLC 87.1% | NCI-H460 lung 69.6% | HOP-92 NSCLC 73% | A549/ATCC NSCLC 116% | 786-0 renal 79.8% | COLO 205 colon 80.2%
active: NCI-H522 lung 6.56%

O=C1Nc2ccccc2/C1=C/C(=N/c1nnc(-c2ccc(Cl)cc2)s1)c1ccccc1
inactive: NCI-H23 lung 29.1% | NCI-H226 lung 84.3% | NCI-H322M lung 77% | HOP-62 NSCLC 51.5% | NCI-H460 lung 63.7% | HOP-92 NSCLC 26.3% | A549/ATCC NSCLC 82.6%
active: NCI-H522 lung -95.7% | 786-0 renal -56.9% | COLO 205 colon 0.635%

C/C(=C(/c1ccc(O)cc1)c1ccc(OCCN2CCCC2)cc1)c1ccccc1
active: COLO 205 colon -56.4%
inactive: NCI-H23 lung 68.1% | NCI-H226 lung 82.9% | NCI-H322M lung 75.8% | HOP-62 NSCLC 70.3% | NCI-H460 lung 24.7% | HOP-92 NSCLC 30% | NCI-H522 lung 49.8% | A549/ATCC NSCLC 48.7% | 786-0 renal 57.1%
